29 compounds from PubChem BioAssay AID488890 (Southern Research Specialized Biocontainment Screening …, 2010) can be followed below.

The whole screen tested about 320,000 compounds, of which about 1,300 (0.41%) were called active. Inconclusive results (about 3%) are left out. No rule for the calls is given here. The list is a sample of the results. Results with a measured potency or affinity are listed apart.

The assay in a line: growth inhibition of non-replicating M. tuberculosis (AID 488890).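 Also: plate controls were DMSO cells for no effect and high antibiotic wells for full effect.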 To be noted: Mycobacterium tuberculosis non-replicating, at 25 µM, stronger effect = higher value.
Broadly, the inhibition is the drop in the measured response relative to a control, in per cent. As to `Cc1ccc(C2=NN(CCC(=O)NCc3ccc4c(c3)OCO4)C(=O)CC2)cc1`, the inhibition amounted to 4.59%.

Turning to `COCCN(C(=O)C1CCCO1)c1c(N)n(CC(C)C)c(=O)[nH]c1=O` (centres undefined), the inhibition was -18.2%.

With `NC(=S)N/N=C/c1c(O)c(Br)cc2oc3c(c12)CCCC3`, the inhibition is 56.5%.

As to `Oc1ccc2oc3c(c2c1C=NCc1ccncc1)CCCC3`, the inhibition was 3.96%.

Consider `Cc1nnc(SCC(=O)NNC(=O)c2ccco2)n1-c1cccc(Cl)c1`, for which the inhibition is -5.26%.

As for `CCC(CC)C(=O)N=C1SC2CS(=O)(=O)CC2N1CCc1ccc(OC)c(OC)c1` (centres undefined), the inhibition is -2.38%.

As to `Cn1nnnc1Sc1ncnc2scc(-c3ccc(-c4ccccc4)cc3)c12`, the inhibition is 77%.

On to `Cn1nnnc1Sc1ncnc2scc(-c3ccccc3)c12`, for which the inhibition came to 48.6%.

Consider `Nc1nc(SCCO)[nH]c(=O)c1NC(=O)c1ccco1`, for which the inhibition is -5.12%.

Turning to `CCCCCN(C(=O)CCC(=O)OCCOc1ccccc1)c1c(N)n(CCCC)c(=O)[nH]c1=O`, the inhibition was -0.11%.

For the compound `CCCCN(C)C(=O)c1cc2cc3ccc(OC)cc3nc2o1`, the inhibition was 71.6%.

For `CCN1CCN(C(=O)c2cc3cc4ccc(OC)cc4nc3s2)CC1`, the inhibition is 18.5%.

For the compound `O=c1[nH]c(C2C3CC4CC(C3)CC2C4)nc2ccccc12` (centres undefined), the inhibition came out at 21.6%.

`COc1ccc(C(CC(=O)N2CCCC(C)C2)c2c(OC)cc(OC)c3ccc(=O)oc23)cc1` (centres undefined): the inhibition stood at 28.4%.

`Cc1ccc(S(=O)(=O)Nc2ncnc3ccccc23)cc1`: the inhibition is -1.77%.

As for `CCCCn1c(SCC(=O)NCc2ccco2)nc2cc(S(N)(=O)=O)ccc21`, the inhibition came to 1.57%.

`COc1ccc(C2=NN(C(=O)CSc3nc(=O)n4cc(C)ccc4n3)C(c3ccc(C)cc3)C2)cc1` (centres undefined): the inhibition turned out to be 38.7%.

Consider `Cc1ccc2cc(C3CC(c4ccco4)=NN3C(=O)CCC(=O)O)c(Cl)nc2c1` (centres undefined), for which the inhibition was found to be 2.6%.

Regarding `CCOC(=O)c1c(C)c(C(=O)NC(C)COC)c(C)n1CC` (centres undefined), the inhibition was -4.24%.

Consider `O=c1c(C(c2ccc(Cl)cc2)c2c(O)nc3n(c2=O)CCCS3)c(O)nc2n1CCCS2`, for which the inhibition was 8.19%.

As for `N#Cc1c(-c2ccc(Cl)cc2)nc2n(c1=O)CCCS2`, the inhibition is 4.51%.

On to `Cc1ccc(C(=O)N/N=C\c2sccc2C)cn1`, for which the inhibition is -5.99%.

In the case of `O=C(N/N=C/c1ccc(-c2ccccc2[N+](=O)[O-])o1)c1cncc(Br)c1`, the inhibition was 11.6%.

Turning to `Cc1ccc(C(=O)N/N=C\c2ccc([N+](=O)[O-])o2)cn1`, the inhibition is 70.4%.

In the case of `Cc1ccc(/C=N\NC(=O)c2cncc(Br)c2)o1`, the inhibition was found to be 46.2%.

Take `O=C(N/N=C/c1cccn1-c1ccc([N+](=O)[O-])cc1)c1cccnc1`: the inhibition is -10.5%.

Consider `O=C(N/N=C/c1ccc(O)c([N+](=O)[O-])c1)c1ccncc1`, for which the inhibition was 56.1%.

For `O=C(N/N=C/c1ccc([N+](=O)[O-])cc1)c1cccnc1`, the inhibition was -3.53%.

In the case of `O=C(N/N=C/c1ccccc1[N+](=O)[O-])c1ccncc1`, the inhibition is 35.4%.
